MEKK2mut PB1 HTS: signal of MEK5 binding to mutant human MEKK2 PB1 domain; bead flow cytometry, Alexa488-MEK5 binding to MEKK2 mutant; percent response, % at 10 µM; 290,000 compounds, 0.35% hits; in the data active = percent response above about 24%, passing the limit was not always enough
GRK2 inh: blocks RNA aptamer binding to human GRK2. AID 488847. P25098. 330,000 compounds, 0.59% hits. inhibition of aptamer binding, % at 10 µM. bead flow cytometry, FAM-aptamer displacement from GRK2;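 active = inhibition of aptamer binding above 40%, roughly 3 SD of noise, on plates passing a quality check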;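 also: median bead fluorescence of bound FAM aptamer so fluorescent compounds give negative values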
MEKK2wt PB1 HTS: raises or lowers MEK5 binding to wildtype human MEKK2 PB1 domain | Q9Y2U5 | bead flow cytometry, Alexa488-MEK5 binding to MEKK2 WT; actives lie on both sides | binding response (% of control), % at 10 µM | 290,000 compounds, 1.1% hits | AID 1531; in the data active = binding response below about 67% or above about 130%
MEKK3 PB1 HTS: modulators (inhibitors or enhancers) of MEK5 binding to human MEKK3 PB1 domain; Q99759; AID 1529; bead-based flow cytometry, Alexa488-MEK5 binding to MEKK3; actives lie on both sides; 0 = blocked by unlabeled MEK5, 100 = vehicle; 290,000 compounds, 1.4% hits; binding response (% of control), % at 10 µM;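 active = binding response more than 3 SD above or below the average of its plate-row segment, actives on both sides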;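 also: Alexa488 bead fluorescence after subtracting the streptavidin-only scavenger bead signal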
Target sequence (Q99759 whole entry, looked up, the tested form may be a part): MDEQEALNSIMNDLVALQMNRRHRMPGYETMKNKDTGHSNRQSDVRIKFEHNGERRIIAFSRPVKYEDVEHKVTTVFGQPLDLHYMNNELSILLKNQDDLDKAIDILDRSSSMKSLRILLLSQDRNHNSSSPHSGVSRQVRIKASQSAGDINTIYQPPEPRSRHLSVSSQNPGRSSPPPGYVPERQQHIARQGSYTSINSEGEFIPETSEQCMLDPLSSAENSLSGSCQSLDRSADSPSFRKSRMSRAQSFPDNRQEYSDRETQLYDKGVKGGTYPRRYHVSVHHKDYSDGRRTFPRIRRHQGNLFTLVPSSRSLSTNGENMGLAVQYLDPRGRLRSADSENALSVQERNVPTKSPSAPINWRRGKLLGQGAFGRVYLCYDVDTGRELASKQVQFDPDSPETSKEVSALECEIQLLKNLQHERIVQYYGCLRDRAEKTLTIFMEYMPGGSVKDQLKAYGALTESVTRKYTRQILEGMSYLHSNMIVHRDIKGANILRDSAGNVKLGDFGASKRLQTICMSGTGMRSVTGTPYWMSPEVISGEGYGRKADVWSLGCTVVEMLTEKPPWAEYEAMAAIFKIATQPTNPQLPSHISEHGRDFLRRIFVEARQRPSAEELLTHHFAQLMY
MEKK2wt confirm: raises or lowers MEK5 binding to wildtype human MEKK2, retest; AID 1892; bead flow cytometry, Alexa488-MEK5 binding to MEKK2 WT; actives lie on both sides; 5,900 compounds, 2.4% hits; binding response (% of control), % at 10 µM; shares compounds with MEKK3 PB1 HTS; in the data active = binding response below about 16% or above about 210%; inactive = in between
MEKK2mut confirm: signal of MEK5 binding to mutant human MEKK2, retest; shares compounds with MEKK3 PB1 HTS; bead flow cytometry, Alexa488-MEK5 binding to MEKK2 mutant; percent response, % at 10 µM; 5,900 compounds, 2% hits; AID 1893; in the data active = percent response mostly above about 71%, no sharp cut-off; inactive = mostly below about 38%;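 also: higher means compound restores mutant binding toward wildtype level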
MEKK3 confirm: MEKK3-MEK5 PB1 inhibition, single concentration confirmation; shares compounds with MEKK3 PB1 HTS; bead flow cytometry, Alexa488-MEK5 binding to MEKK3; active compounds read low; binding response (% of control), % at 10 µM; 5,900 compounds, 1.8% hits; AID 1894;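 active = binding response below 72% of control, or above a set upper limit, though filed actives all read lower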;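 also: lower values mean stronger disruption of MEK5 binding to MEKK3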
Large screens that a line does not name were inactive (follow-up assays come after a bar, where shown); [ ] = dose if it differs, or a comment. The list is not random: actives were taken first. Their share in the collection is about 2.5%.

Cc1ccccc1NC(=O)C(C)N1C(=O)c2ccccc2C1=O (stereo not drawn)	none
COCCNC(=O)Nc1ccc2nc(-c3cccs3)c(-c3cccs3)nc2c1	MEKK2wt PB1 HTS 67[inhibitor] | MEKK2wt confirm inactive | MEKK2mut confirm inactive | MEKK3 confirm inactive
COc1ccccc1CNC(=O)CSc1nnc2ccc(-c3cccnc3)nn12	MEKK2mut PB1 HTS 171.0 | MEKK2wt confirm inactive | MEKK2mut confirm inactive | MEKK3 confirm inactive
Cc1[nH]c2ccc(F)cc2c1CCNC(=O)C1CCCCC1C(=O)OCC(F)(F)F (stereo not drawn)	MEKK3 PB1 HTS 153 | MEKK2wt confirm inactive | MEKK2mut confirm inactive | MEKK3 confirm inactive
O=C(NC1CCN(Cc2ccccc2)CC1)c1ccc(Cl)cc1Cl	none
NNc1cc(C(=O)O)ccc1Cl	MEKK2wt PB1 HTS 61[inhibitor], MEKK3 PB1 HTS 55[inhibitor] | MEKK2wt confirm inactive | MEKK2mut confirm inactive | MEKK3 confirm inactive
Cc1ccc(Cn2cc(S(=O)(=O)c3ccc(Cl)cc3)c(=O)c3cc(F)ccc32)cc1	MEKK3 PB1 HTS 132 | MEKK2wt confirm inactive | MEKK2mut confirm inactive | MEKK3 confirm inactive
COc1cc(OC)c2c(-c3ccccc3)cc(=O)oc2c1C(CC(=O)N1CCOCC1)c1ccc2c(c1)OCO2 (stereo not drawn)	MEKK2wt PB1 HTS 144.0 (no result: GRK2 inh) | MEKK2wt confirm inactive | MEKK2mut confirm inactive | MEKK3 confirm inactive
Cc1nc(SCC(=O)NC(C)(C#N)C2CC2)c2c(-c3cccs3)csc2n1 (stereo not drawn)	none
Cc1cc(N2CCN(c3ccccc3)CC2)nc2ccccc12	none
Cc1ccc(OCC(=O)Nc2ccc(CN3CCOCC3)cc2)cc1C	none
Cc1ccc(Sc2nc(C)cc(C)c2S(C)(=O)=O)cc1	MEKK3 PB1 HTS 82[inhibitor] | MEKK2wt confirm inactive | MEKK2mut confirm inactive | MEKK3 confirm inactive
Cn1c(=O)cc(SCC(=O)NCCC2=CCCCC2)c2cc(Cl)ccc21	none
CC1(CC(=O)N/N=C/c2cc(Br)c(O)cc2O)OCCO1	none
Cc1cccc(C)c1NC(=O)Cn1nnc(-c2ccc(CN3CCC(C)CC3)cc2)n1	MEKK3 PB1 HTS 144.0 | MEKK2wt confirm inactive | MEKK2mut confirm inactive | MEKK3 confirm inactive
CC1c2ccccc2N(NC(=O)Cc2ccccc2)C1C (stereo not drawn)	MEKK3 PB1 HTS 135 | MEKK2wt confirm inactive | MEKK2mut confirm inactive | MEKK3 confirm inactive
C/C(=N\NC(=O)c1nnn(-c2nonc2N)c1CSc1ccc(Cl)cc1)c1ccco1	none
COc1ccc(/C=C2/Sc3ccc(C(=O)NCCCN4CCOCC4)cc3NC2=O)cc1OC	none
CCCN1CCC(=O)N(CCSc2ccccc2)CC1	none
N#Cc1sc2nc(-c3ccccc3)cc(-c3ccco3)c2c1N	none
O=C(Nc1cccc(S(=O)(=O)N2CCOCC2)c1)[C@@H]1CCCN1S(=O)(=O)c1ccc(Cl)cc1	MEKK3 PB1 HTS 153 | MEKK2wt confirm inactive | MEKK2mut confirm inactive | MEKK3 confirm inactive
O=C1c2cc(Cl)ccc2OC2(CCNCC2)C12CC(c1ccc(Cl)cc1)=NO2 (stereo not drawn)	MEKK2wt PB1 HTS 162 (no result: GRK2 inh) | MEKK2wt confirm inactive | MEKK2mut confirm inactive | MEKK3 confirm inactive
COc1ccc(NC(=O)C(=O)NNC(=O)c2cccs2)c(OC)c1	none
CC(C)C(=O)NN(C(=O)c1ccccc1)c1ccccc1	none
CC(C)C(OC(=O)c1cc2sccc2n1C)C(=O)NCC1CCCO1 (stereo not drawn)	MEKK2wt PB1 HTS -2.0[inhibitor], MEKK3 PB1 HTS 1.0[inhibitor] | MEKK2wt confirm inactive | MEKK2mut confirm inactive | MEKK3 confirm inactive
COc1ccc(C(CCN2CCCC(C)C2)c2c(OC)cc(OC)c3c(-c4ccccc4)cc(=O)oc23)cc1 (stereo not drawn)	MEKK2mut PB1 HTS 41.0, MEKK2wt PB1 HTS 207.0 | MEKK2wt confirm inactive | MEKK2mut confirm inactive | MEKK3 confirm inactive
CCOC(=O)N1CCN(C(=O)CN(CC)S(=O)(=O)c2cc(C)ccc2OC)CC1	none
Cc1ccc2nc(N(CCN(C)C)C(=O)c3cc(Cl)sc3Cl)sc2c1	none
O=C(CCC(=O)Nc1ccc(F)cc1)N/N=C/c1ccccc1O	MEKK3 PB1 HTS 149 | MEKK2wt confirm inactive | MEKK2mut confirm inactive | MEKK3 confirm inactive
CCCCOc1ccc(CC(=O)NCC(=O)O)cc1	MEKK3 PB1 HTS 57[inhibitor] | MEKK2wt confirm inactive | MEKK2mut confirm inactive | MEKK3 confirm inactive
CCN(C(=O)CSc1ncn[nH]1)c1c(N)n(Cc2ccccc2)c(=O)[nH]c1=O	none (no result: MEKK2mut PB1 HTS, MEKK2wt PB1 HTS, MEKK3 PB1 HTS)
COCCN(C(=S)Nc1ccc(OC)cc1)C1CCN(C(C)C)CC1	MEKK3 PB1 HTS 134 | MEKK2wt confirm inactive | MEKK2mut confirm inactive | MEKK3 confirm inactive
CCC(c1nc2ccccc2c(=O)n1-c1cccnc1)N1C(=O)c2ccccc2C1=O (stereo not drawn)	none (no result: MEKK2mut PB1 HTS, MEKK2wt PB1 HTS, MEKK3 PB1 HTS)
Cc1ccc(C(=O)Nc2ccc(Cl)cn2)cc1	none
COc1ccc(C#Cc2ccc3c(=O)c4ccccc4n(C)c3c2)cc1	none
COc1cc2[nH]c(=O)n(CCC(=O)N3CCc4ccccc4C3)c(=O)c2cc1OC	MEKK3 PB1 HTS 122 | MEKK2wt confirm inactive | MEKK2mut confirm inactive | MEKK3 confirm inactive
CC(C(=O)NC1CCCC1)N1CCN(Cc2ccccc2)CC1 (stereo not drawn)	MEKK3 PB1 HTS 140 | MEKK2wt confirm inactive | MEKK2mut confirm inactive | MEKK3 confirm inactive
COc1ccc(/C=N\Nc2ccccn2)c(OC)c1	none
CCC(C)c1ccc(OCC(=O)Nc2ccc3[nH]c(=O)[nH]c3c2)cc1 (stereo not drawn)	MEKK3 PB1 HTS 198 | MEKK2wt confirm inactive | MEKK2mut confirm inactive | MEKK3 confirm inactive
O=C(c1ccc2ccccc2c1)c1c[nH]cc1-c1ccccc1	MEKK3 PB1 HTS 129 | MEKK2wt confirm inactive | MEKK2mut confirm inactive | MEKK3 confirm inactive
OC(CNCC1CCCO1)Cn1c2ccc(Cl)cc2c2cc(Cl)ccc21 (stereo not drawn)	MEKK2wt PB1 HTS 187 | MEKK2wt confirm inactive | MEKK2mut confirm inactive | MEKK3 confirm inactive
Cn1c(=N)n(CC(=O)c2ccc(Br)s2)c2ccccc21	none (no result: MEKK2mut PB1 HTS, MEKK2wt PB1 HTS, MEKK3 PB1 HTS)
COC(=O)n1ccc(C(=O)Nc2ccccc2F)n1	MEKK2wt PB1 HTS 3.0[inhibitor], MEKK3 PB1 HTS 3.0[inhibitor] | MEKK2wt confirm inactive | MEKK2mut confirm inactive | MEKK3 confirm inactive
O=C(COc1cccc(NC(=O)c2ccccc2)c1)c1ccccc1	none
COc1cc2c(cc1OC)C(C)N(S(=O)(=O)c1cccs1)CC2 (stereo not drawn)	none
CN(C)C(=O)C(CCN1CCC(O)(c2ccc(Cl)cc2)CC1)(c1ccccc1)c1ccccc1	MEKK2wt PB1 HTS 150.0 | MEKK2wt confirm inactive | MEKK2mut confirm inactive | MEKK3 confirm inactive
Nc1nc(CSc2nnc(-c3cccc(F)c3)n2-c2ccccc2)nc(N2CCOCC2)n1	none

Compound activity from PubChem BioAssay.
